Data reported in the supplement of paper PMC6555819.

Test system: PPARg:RXRa DBDmut IVT, anti-RXR (DBD mutation: RXRa K156A/R161A, NR concentration 270 nM, RXRa partner concentration 90 nM)
Assay: PBM binding z-score (relative to random genomic background probes); higher = stronger binding; sequences stand for … in GC…GCGATTGACAGCGTAGAATGAAGG
How it was run: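 Scanned fluorescence from custom Agilent 4×180K protein-binding microarrays was regression-normalized. Binding z-scores use random background probes as reference. Ligand-free nuclear receptor dimers were incubated on the arrays for 1 h and detected with antibodies against each partner (one per run).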

Row | Sequence | PBM binding z-score
1 | TAGCCTTGGTCAGATCGGGCCAGTATACGCTATA | -0.7
2 | CCAGACAGGTGAAAGGGAACTCAGTCTGGTACGC | 1.08
3 | TCGAGTAGGTTACCAATGGGGCAGTCAGCTTTCT | 3.11
4 | TCTCGTAGATCAGCAGGTTAAGAAAGCTGGCCAA | 1.33
5 | CGTCCAAGGCCAGAGAGGTCAGTGAATGCCGAGT | 0.239
6 | CCAGACAGGTGCGAAGGTAACTCAGCCTCGATTA | -0.128
7 | CCTATTGGGCCAAAAAGGTCATTGATGCCGATAA | 1.89
8 | CGTCCAAGGTCAAGGTCATTGAAAGAGACTCGAA | 3.44
9 | ATCTCTAGGTAAAGATAGTTAAGTGAATGCAAAT | 1.79
10 | TCGTGTAGATCAAAGGTTAAGAAAGCCGAAGCCT | 0.876
11 | ACAGACAGATGATGAAGGTAACTCAGGCTATCAT | -0.169
12 | AGAATGAGGGCAATGAGTTGATAGCACGGGTGGC | 4.59
13 | CCTACTGGGCCACGAAAGGTCATTTATTCAGTGA | 5.5
14 | ACTTACGGGTCAACGAGGTTATAGAACGCGTATA | 3.53
15 | TAGCCTAGGTCATTCAGGGGCCAGTATAGAAAGC | 1.64
16 | GCTTACGGGTCAAAGGTTATAGCTTGAATAGAAT | 4.25
17 | CGAACTAGGTCATGGACAGTGAATCTCCGCACGC | 8.13
18 | CAAACTAGGTCAAAGGTCTAAGTCGAGCCAACCA | 8.53
